The results in this text go back to PubChem BioAssay (Tox21).

A number with no mark means an inactive call. Results filed as inconclusive are left out. Calls of active or inactive are those of the source. Unless noted, calls come from the whole dose curve; as a rule, active = well fitted curve in the direction sought with a large enough effect in the repeat runs; inconclusive = weak or mixed curves; inactive = no such curve, though single readings can be large; an effect the other way counts as inactive or inconclusive.

A short description of assay [1]: qHTS assay for small molecule agonists of the p53 signaling pathway (AID 651631; calls by dose curve; note: nearly all actives have a fitted effect of over 15% in size; note: potency is the fitted concentration of half-maximal effect). The essentials:
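HCT-116 cells carrying a beta-lactamase reporter under p53 response elements were dosed with compound for 16 h at 37 °C. LiveBLAzer B/G FRET substrate was then added for 2 h at room temperature, and fluorescence intensity was read to detect pathway agonism.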
In general terms: qHTS replaces the single test concentration by a dilution series.

A short description of assay [2]: qHTS assay for small molecules that induce genotoxicity in human embryonic kidney cells expressing luciferase-tagged ATAD5 (AID 651632). Note: nearly all actives have a fitted effect of over 15% in size. The essentials: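 HEK293T cells carrying a luciferase reporter tagged to ATAD5 were exposed to compound or DMSO vehicle for 16 hr at 37C, 5% CO2. Amplite was added, and after 30 min at room temperature luciferase activity was read as a marker of ATAD5 induction.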

A short description of assay [3]: qHTS assay for small molecules that induce genotoxicity in human embryonic kidney cells expressing luciferase-tagged ATAD5 - cell viability (AID 651634; calls by dose curve; note: nearly all actives have a fitted effect of over 25% in size). The essentials: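 HEK293T cells expressing luciferase-tagged ATAD5 were exposed to compound or DMSO for 15.5 hr at 37C, 5% CO2. Viability was then read as live-cell protease activity by CellTiter-Fluor fluorescence after 30 min at 37C.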

Assay [4] is described as follows: qHTS assay for small molecule disruptors of the mitochondrial membrane potential - cell viability (AID 720634; calls by dose curve;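 note: human HepG2 liver cancer cells; series mostly up to about 83 µM; nearly all actives have a fitted effect of over 20% in size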). Summed up: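 HepG2 cells seeded overnight at 37 C, then exposed to compound or DMSO for 1 hr at 37 C, 5% CO2. m-MPI dye added, then CellTiter-Glo for 30 min at room temperature; viability read as ATP luminescence.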
Assay [5] in a line: qHTS assay to test for compound auto fluorescence at 590 nm (red) in HepG2 cells (AID 720674). The essentials:
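Compound auto-fluorescence is scored relative to Rose Bengal sodium, measured at 540/590 nm in live HepG2 cultures after 1 hr compound contact (37 C, 5% CO2).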

Assay [6] can be described thus: qHTS assay to test for compound auto fluorescence at 535 nm (green) in HepG2 cells (AID 720675).
A short description of assay [7]: qHTS assay to test for compound auto fluorescence at 460 nm (blue) in HEK293 cells (AID 720678). The essentials:
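HEK293 cells (2,000 per well, medium with 10% dialyzed FBS) attached for 4-5 hr at 37C, then received compound and stood overnight at 37C, 5% CO2. Blue fluorescence was read at Ex/Em 405/460 nm and expressed relative to triamterene.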

Assay [8] is described as follows: qHTS assay to test for compound auto fluorescence at 590 nm (red) in HEK293 cells (AID 720679). The essentials: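 HEK293 cells (2,000/well, medium with 10% dialyzed FBS) attached for 4-5 hr at 37C, received 23 nL compound and were incubated overnight at 37C, 5% CO2. Red fluorescence was then read at 540/590nm Ex/Em, referenced to Rose Bengal sodium.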
A short description of assay [9]: qHTS assay to test for compound auto fluorescence at 535 nm (green) in HEK293 cells (AID 720680).
Assay [10] can be described thus: qHTS assay to test for compound auto fluorescence at 460 nm (blue) in HEK293 cell free culture (AID 720681). The essentials: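 Test compounds were pinned into cell-free culture medium (DMEM with 10% FBS) and fluorescence was read directly at Ex/Em 405/460 nm. Signals were expressed as fluorescence equivalents of triamterene, with DMSO vehicle as control.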
Assay [11] can be described thus: qHTS assay to test for compound auto fluorescence at 535 nm (green) in HEK293 cell free culture (AID 720682). Summed up:
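Green-label autofluorescence (485 nm excitation, 535 nm emission) measured on compound added to cell-free culture medium (DMEM, 10% FBS). Output is expressed relative to fluorescein.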

The nature of assay [12]: qHTS assay to test for compound auto fluorescence at 590 nm (red) in HEK293 cell free culture (AID 720683). Summed up:
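Tox21 10K library compounds were pinned into cell-free DMEM with 10% FBS and fluorescence was read at excitation 540 nm. Activity is expressed as Rose Bengal sodium equivalency.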

Assay [13] can be described thus: qHTS assay to test for compound auto fluorescence at 590 nm (red) in HepG2 cell free culture (AID 720684). The essentials: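 Measured in medium alone (MEM containing 10% FBS) following pintool addition of compound; emission at 590 nm with 540 nm excitation, referenced to Rose Bengal sodium.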
Assay [14] is described as follows: qHTS assay to test for compound auto fluorescence at 460 nm (blue) in HepG2 cell free culture (AID 720685). The essentials: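 Compound (23 nL) or DMSO pinned into cell-free MEM with 10% FBS; blue fluorescence read at 405/460 nm excitation/emission, expressed as auto-fluorescence equivalency to triamterene.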
Assay [15] can be described thus: qHTS assay to test for compound auto fluorescence at 535 nm (green) in HepG2 cell free culture (AID 720686).
Assay [16] is described as follows: qHTS assay to test for compound auto fluorescence at 460 nm (blue) in HepG2 cells (AID 720687). The essentials:
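Cells (2,000/well in MEM with 10% FBS) attached overnight at 37 C, then were exposed to compound or DMSO for 1 hr at 37 C, 5% CO2. Fluorescence read at Ex/Em 405/460 nm, expressed as triamterene-equivalent signal.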

A short description of assay [17]: qHTS assay for small molecule agonists of the p53 signaling pathway - cell viability (AID 651633; calls by dose curve; note: nearly all actives have a fitted effect of over 30% in size; note: potency is the fitted concentration of half-maximal effect). The essentials: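 p53RE-bla cells, seeded at 4,000 per well and rested 5 h at 37 C/5% CO2, received compounds in DMSO for 16 h at 37 C. CellTiter-Glo was then added, and luminescence was read after 30 min at room temperature to gauge cytotoxicity.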
A short description of assay [18]: qHTS assay for small molecule disruptors of the mitochondrial membrane potential (AID 720635). Note: potency is the fitted concentration of half-maximal effect. Summed up:
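HepG2 cells (2,000/well) attached overnight at 37C, then took compound for 1 hr at 37C, 5% CO2. Mito-MPS dye was added for 30 min; fluorescence was read at 490/535 nm (monomers) and 540/590 nm (aggregates).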

Assay [19] addresses Glucocorticoid receptor (Homo sapiens) (UniProt P04150). The assay is described as follows: qHTS assay to identify small molecule agonists of the glucocorticoid receptor (GR) signaling pathway (AID 720691; active = well fitted activation curve with a large enough effect in the signal ratio in the repeat runs, not every such curve was filed as active; the % refers to the signal ratio). The essentials:
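GR-bla HeLa cells (beta-lactamase reporter under glucocorticoid response element) were plated 4 h at 37 C/5% CO2, given compounds in DMSO, and incubated 18 h at 37 C. LiveBLAzer B/G FRET substrate was added for 2 h at room temperature, then fluorescence intensity read.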

For assay [20] the target is unchanged. Description: qHTS assay to identify small molecule antagonists of the glucocorticoid receptor (GR) signaling pathway (AID 720692; active = well fitted inhibition curve with a large enough effect in the signal ratio in the repeat runs, not every such curve was filed as active; the % refers to the signal ratio; note: potency is the fitted concentration of half-maximal effect). Summed up:
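GR-bla HeLa cells (beta-lactamase reporter under glucocorticoid response element) were pre-plated 4 h at 37 C, treated with compounds plus 5 nM dexamethasone (final) for 18 h, then read by LiveBLAzer B/G FRET fluorescence after 2 h.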
% is set by controls: 0 for no effect and ±100 for the full control effect.

Sequence of Glucocorticoid receptor (Homo sapiens) (P04150 whole entry, looked up): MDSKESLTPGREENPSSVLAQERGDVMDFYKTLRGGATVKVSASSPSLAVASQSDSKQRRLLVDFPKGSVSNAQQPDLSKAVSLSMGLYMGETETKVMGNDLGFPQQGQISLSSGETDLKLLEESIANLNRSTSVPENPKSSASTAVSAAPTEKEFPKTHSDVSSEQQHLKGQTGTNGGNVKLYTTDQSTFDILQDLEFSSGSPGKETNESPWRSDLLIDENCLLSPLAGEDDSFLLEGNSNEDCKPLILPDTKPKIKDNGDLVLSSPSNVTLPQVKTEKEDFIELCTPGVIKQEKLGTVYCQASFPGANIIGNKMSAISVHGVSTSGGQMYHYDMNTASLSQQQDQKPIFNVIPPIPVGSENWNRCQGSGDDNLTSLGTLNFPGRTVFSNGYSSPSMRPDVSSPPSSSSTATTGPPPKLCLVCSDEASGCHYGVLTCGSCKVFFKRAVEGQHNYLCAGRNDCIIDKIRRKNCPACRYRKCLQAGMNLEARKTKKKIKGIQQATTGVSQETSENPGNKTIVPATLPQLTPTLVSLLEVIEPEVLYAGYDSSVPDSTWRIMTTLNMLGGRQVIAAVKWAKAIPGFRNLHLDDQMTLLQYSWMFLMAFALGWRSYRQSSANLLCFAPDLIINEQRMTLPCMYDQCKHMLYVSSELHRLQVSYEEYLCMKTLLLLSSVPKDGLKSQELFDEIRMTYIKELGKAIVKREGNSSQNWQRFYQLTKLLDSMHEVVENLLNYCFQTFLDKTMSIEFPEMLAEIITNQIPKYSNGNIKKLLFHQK

As for `O=C(O)c1cccnc1C(=O)O`, the Potency entry in assay [1], in assay [2], in assay [3], in assay [4], in assay [7] and in assay [10] was “inactive” each time. Besides, the Potency result in assay [14] and in [16] was “inactive” each time. Further, the molecule was classed as inactive in assay [5], in assay [6], in [8], in [9], in [11] and in [12]. For the same molecule, the call in [13] and in assay [15] was inactive.
Regarding `CCOC(=N)CC(=O)OCC`, the Potency result in assay [1], in assay [2], in assay [3], in assay [4], in [7] and in assay [10] was “inactive” in each case. For the same molecule, the Potency result in [14] and in assay [16] was “inactive” in each case. Besides, the molecule was called inactive in assay [5], in assay [6], in [8], in assay [9], in [11] and in [12]. For the same molecule, the outcome in assay [13] and in assay [15] was inactive.
In the case of `CO[C@@]12[C@H](COC(N)=O)C3=C(C(=O)C(C)=C(N)C3=O)N1C[C@@H]1N[C@@H]12`, the figures for the Potency in assay [1], in assay [17] and in [20] were 1.88 µM (active), 23.7 µM (active) and 21.3 µM (active), respectively. Besides, the Potency result in assay [4], in [18], in [7], in assay [10], in [14] and in assay [16] was “inactive” in each case. In assay [19], the Potency entry was “inactive”. Also, the molecule was called inactive in assay [5], in assay [6], in [8], in assay [11], in assay [12] and in [13]. Besides, the outcome in assay [15] was inactive.
As for `C(=C\c1ccccc1)/CN1CCN(C(c2ccccc2)c2ccccc2)CC1`, the Potency entry in assay [1], in assay [17], in [3], in [4] and in [18] was “inactive” each time. In addition, in [5], the fluorescence, relative to Rose Bengal is -0.246% [at 18.6 µM]. Moreover, the results for the fluorescence, % of fluorescein control in assay [6] and in [15] were 0.0028% [at 18.6 µM] and 0.012% [at 18.6 µM], respectively. Further, the fluorescence, % of triamterene in assay [7] was 0.048% [at 18.6 µM]. Also, the fluorescence, % of fluorescent control in assay [8] is 0.417% [at 18.6 µM]; in assay [10] it was 0.0548% [at 18.6 µM]; in [12] it was -0.0283% [at 18.6 µM]; in assay [14] it was 0.108% [at 18.6 µM]; in assay [16], 0.0775% [at 18.6 µM]. Further, in assay [9], the fluorescence, % of fluorescein was 0.011% [at 18.6 µM]. Besides, the activity change in assay [11] was -0.0228% [at 18.6 µM]. In addition, the fluorescence, % of Rose Bengal in [13] was -0.312% [at 18.6 µM].
On to `Nc1nc(Cl)nc2c1ncn2[C@@H]1O[C@H](CO)[C@@H](O)[C@@H]1F`, for which the Potency is 0.0841 µM (active) in assay [1] and 0.133 µM (active) in assay [17]. In addition, the Potency result in assay [3], in [4], in assay [7], in assay [14] and in assay [16] was “inactive” in each case. The molecule was classed as inactive in assay [5], in assay [6], in assay [8], in [9], in assay [11] and in [12]. Besides, the outcome in assay [13] and in assay [15] was inactive.
For `CCCCC/C(=C\c1ccccc1)CO`, the Potency entry in assay [1], in [2], in assay [3], in assay [7], in assay [14] and in assay [16] was “inactive” each time. In [18], the Potency is 30.3 µM (active). For the same molecule, the call in assay [5], in assay [6], in [8], in assay [11], in assay [12] and in assay [13] was inactive. Further, the molecule was called inactive in assay [15].
For the molecule `CO/N=C1\CN(c2nc3c(cc2F)c(=O)c(C(=O)O)cn3C2CC2)CC1CN` (stereo unspecified), the Potency entry in assay [2], in assay [17], in assay [3], in assay [4], in [18] and in assay [7] was “inactive” each time. The Potency entry in assay [14], in assay [16], in [19] and in assay [20] was “inactive” throughout. In addition, the molecule was called inactive in [5], in assay [6], in [8], in [9], in [11] and in assay [15].
